# The list is not random: actives were taken first. Their share in the collection is about 8.3%.
# Marburg entry inh = qHTS for inhibitors of binding or entry into cells for Marburg Virus; hit rate 1.8% among 300,000; AID 540276, 2011; Potency, µM (doses to about 37.8 µM), without a hit: at the highest dose activity change, negative = inhibition, most hits filed as inhibitors; Marburg virus pseudotyped entry inhibition, cell reporter; calls by dose curve; tested in HEK293 cells; further: potency means the concentration at half of the fitted maximal effect; on the % scale 0 is the no-effect control and ±100 the full control effect
# FMDV antiviral = High Throughput Screening for Foot and Mouth Disease Virus Antivirals. FMDV antiviral cell-based qHTS. hit rate 1.2% among 410,000. Potency, µM (top dose mostly 57.9 µM), for inactives: top-dose activity change, negative = inhibition, actives largely listed as inhibitors; calls by dose curve; tested in HEK293T cells; further: read-out not given here; potency means the concentration at half of the fitted maximal effect; on the % scale 0 is the no-effect control and ±100 the full control effect; nearly all actives have a fitted effect of over 45% in size
# HCMV antiviral = qHTS Assay for inhibitors of the human cytomegalovirus (HCMV) | HFF cells, HCMV-luciferase reporter, 72 h; hits give low values | activity change, negative = inhibition, % at 57.5 µM | hit rate 4.5% among 410,000 | AID 1259415, 2018; in the data active means activity change below about -60%; inconclusive means no clear call, values can overlap the other calls; inactive means above about -39%; further: on the % scale 0 is the no-effect control and ±100 the full control effect
#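 Human foreskin fibroblasts infected with luciferase-reporter HCMV at MOI 1 PFU/cell, compounds at two doses. Luciferase measured 72 h post infection; normalized to buffer-only basal and Salinomycin (10uM) controls.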
# Lassa entry inh = qHTS for Inhibitors of binding or entry into cells for Lassa Virus; Lassa virus pseudotype entry inhibition, cell reporter; Potency, µM (highest dose often 37.9 µM), without a hit: at the highest dose activity change, negative = inhibition, actives largely listed as inhibitors; hit rate 1.2% among 300,000; calls by dose curve; tested in HEK293 cells; further: potency means the concentration at half of the fitted maximal effect; on the % scale 0 is the no-effect control and ±100 the full control effect; nearly all actives have a fitted effect of over 50% in size
# Giardia FBPA inh = qHTS Assay for Inhibitors of Fructose-1,6-bisphosphate Aldolase from Giardia Lamblia. A8B2U2. hit rate 0.71% among 290,000. purified Giardia FBPA. Potency, µM (doses to about 59.6 µM), inactives show at the top dose activity, negative = inhibition, actives largely listed as inhibitors. AID 2451, 2010; further: potency means the concentration at half of the fitted maximal effect; on the % scale 0 is the no-effect control and ±100 the full control effect; nearly all actives have a fitted effect of over 55% in size
# Target sequence (A8B2U2 whole entry, looked up): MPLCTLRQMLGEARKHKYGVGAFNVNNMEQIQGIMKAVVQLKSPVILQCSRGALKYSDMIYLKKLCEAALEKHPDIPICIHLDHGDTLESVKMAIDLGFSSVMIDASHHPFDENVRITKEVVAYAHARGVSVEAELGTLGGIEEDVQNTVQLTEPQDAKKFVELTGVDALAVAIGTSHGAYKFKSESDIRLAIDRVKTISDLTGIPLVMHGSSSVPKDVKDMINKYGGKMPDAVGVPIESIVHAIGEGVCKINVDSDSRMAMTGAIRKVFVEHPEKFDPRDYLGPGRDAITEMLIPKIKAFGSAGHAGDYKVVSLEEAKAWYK
#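 40 nM FBPA preincubated 10 min at RT with compound (up to 57.5 uM final), then substrate plus GAPDH/TPI/NAD/arsenate coupling and diaphorase/resazurin added. Fluorescence read after 20 min at RT, 525/598 nm.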
# HCV inhibitor = qHTS Assay for Inhibitors of Hepatitis C Virus (HCV); Huh7.5.1 HCVcc-Cre infection, luciferase reporter, 44 h; hit rate 3.4% among 340,000; Potency, µM (doses to about 41.8 µM), without a hit: at the highest dose activity change, negative = inhibition, usual class: inhibitors; further: potency means the concentration at half of the fitted maximal effect; on the % scale 0 is the no-effect control and ±100 the full control effect
#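 Luciferase read-out (15 sec integration) after a 15 min room-temperature substrate step quantifies HCVcc-Cre infection. Cells, 1,000 per well, had compound added 4 h post-plating, then virus at ~0.5 moi, and were cultured 44 h.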
# HeLa G2M arrest = Cell cycle validation with wells to cells screening paradigm; shares compounds with Marburg entry inh; Potency, µM, actives largely listed as inhibitors; HeLa cell cycle G2/M arrest, Hoechst DNA content imaging; hit rate 60% among 25
# WI-38 cytotox = High Content Assay for Compounds that inhibit the Assembly of the Perinucleolar Compartment: WI-38 Cytotoxicity | Potency, µM (highest dose often 46.1 µM), for inactives: at the highest dose activity change, negative = cytotoxicity, hits mostly inhibitors | shares compounds with Marburg entry inh | 120 tested, under 10 active | WI-38 normal lung fibroblasts, ATPLite luminescence ATP viability, 24 h
# PNC inh conf = High Content Assay for Compounds that inhibit the Assembly of the Perinucleolar Compartment: Confirmation of PNC Inhibition; PC3M PTB-GFP, PNC prevalence imaging, 16 h; shares compounds with Marburg entry inh; hit rate 50% among 120; Potency, µM (series often up to 46.1 µM), without a hit: top-dose activity, negative = PNC inhibition, usual class: inhibitors; AID 2730, 2010
# PC3M caspase = High Content Assay for Compounds that inhibit the Assembly of the Perinucleolar Compartment: PC3M Caspase 3/7 Activation. shares compounds with Marburg entry inh. PC3M-GFP caspase 3/7 activation, luminescence, 24 h. activity change, positive = activation, % at 46.1 µM. 120 tested, under 10 active. AID 2731, 2010
# * marks the source's active call; other numbers are inactive results; ? = inconclusive; . = not tested or not shown; [ ] = dose if it differs, or a comment. Unless noted, the call rests on the fitted dose curve; in most records, active means well fitted curve in the direction sought with a large enough effect; inconclusive means small, poorly fitted or top-dose-only effect, or another doubt; inactive means no such curve, though single readings can be large; an effect the other way counts as inactive or inconclusive.
SMILES,Marburg entry inh,FMDV antiviral,HCMV antiviral,Lassa entry inh,Giardia FBPA inh,HCV inhibitor,WI-38 cytotox,PNC inh conf,PC3M caspase,others
CCOc1ccc(CN(C)CC(=O)Nc2cc(OC)c([N+](=O)[O-])cc2C)cc1,8%,?,11,0%,1%,-23%,-22%,-20%,-8,
Cc1cc(C(=O)N/N=C/c2cc(Br)cc(Br)c2OC(=O)c2ccccc2)n[nH]1,-10%,.,.,?,-7%,1%,-12%,?,4,
O=[N+]([O-])c1cc(/C=N/Nc2nc3ccccc3[nH]2)c(O)cc1O,8.9µM*,6%,-99*,10µM*,?,?,-16%,28µM*,-23,
C[C@H](O)[C@@H]1C(=O)N2CCc3c([nH]c4ccccc34)[C@@H]2C[C@@H]1N(C)C(=O)Nc1ccc(Br)cc1,.,.,-1,.,.,.,.,.,.,
Nc1cccc2nc3ccccc3cc12,.,-14%,.,.,5%,8%,-17%,?,?,
Fc1ccccc1N1CCN(C(c2ccccn2)c2nnnn2C2CCCCC2)CC1 (centres undefined),?,.,-16,-8%,1%,5%,.,.,.,
C=CCNC(=S)N/N=C(\C)c1ccccn1,0.26µM*,?,-103*,0.21µM*,15%,-29%,-27%,5µM*,-3,
COc1ccc(-c2csc(NC(=O)c3ccc(OCC(=O)N4CCOCC4)c(OC)c3)n2)cc1,?,?,-24,?,-11%,?,2%,?,-8,
CSc1nnc2c3ccccc3n(CCc3ccccc3)c2n1,0.58µM*,?,-98*,1µM*,-15%,?,-4%,5µM*,-1,
C#CCn1c(S(=O)(=O)Cc2ccc(F)cc2)nc(-c2ccccc2)c1-c1ccccc1,0.92µM*,?,-97*,3.7µM*,-4%,?,-24%,7.9µM*,-3,
CCCCN(C(=O)Nc1ccc(Cl)cc1)C1CCN(C(C)=O)CC1,6%,-20%,25,?,4%,19%,4%,-11%,-1,
Cc1ccc(C)c(N2CCN(S(=O)(=O)c3ccc(-c4cnc(C5CC5)o4)cc3)CC2)c1,.,0%,-12,?,.,.,.,.,.,
Cc1nc2nc(SCC(=O)NCc3ccccc3)nn2c(C)c1Cc1ccccc1Cl,29%[46.1 µM],-23%,-21,-5%[46.1 µM],.,.,.,.,.,
O=C(c1ccc2c(c1)CCN2S(=O)(=O)c1ccc(Cl)cc1)N1CCN(c2ccccc2)CC1,8%[46.1 µM],-19%,-20,3%[46.1 µM],.,.,.,.,.,
COC(=O)c1c(C)oc2ccc(N(C(=O)Oc3ccccc3)S(=O)(=O)c3ccc(C(C)(C)C)cc3)cc12,.,-24%,-33,?,.,.,.,.,.,
O=C(Cc1coc2ccc3ccccc3c12)Nc1nnc(C2CC2)s1,?,-18%,-77*,2.5µM*,-1%,?,-7%,7.9µM*,1,
COc1cc(NS(=O)(=O)c2ccc(NC(=S)NC(=O)c3cccs3)cc2)nc(OC)n1,6%,51%,6,13%,1%,13%,.,.,.,
COc1cc(NC(=S)NC(=O)c2ccc(C(C)(C)C)cc2)ccc1NC(=O)c1cccs1,?,-12%,-97*,1µM*,-1%,?,-10%,4µM*,1,
Cc1ccc(-n2cc(-c3ccccc3)c3c(NN4CCOCC4)ncnc32)cc1,3%,-21%,?,-9%,10%,-14%,16%,-20%,-2,
COc1ccc(-n2ccnc(NCc3ccc(C)cc3)c2=O)cc1OC,.,-18%,0,0%[46.1 µM],.,.,.,.,.,
Cc1cccc(/C=C(\c2nc3ccccc3[nH]2)S(=O)(=O)c2ccccc2)c1,13µM*,8.9µM*,-98*,?,0%,11µM*,?,22µM*,-10,
CC(C)C(=O)NCC1CCC2(CCN(Cc3ccc(-c4cccc(Cl)c4)o3)CC2)O1 (centres undefined),.,21%,.,.,.,.,.,.,.,
COc1ccc(NC(=O)N2CCCC3(CCN(C(=O)c4cccc(F)c4)CC3)C2)cc1,.,-11%,.,.,-7%,.,.,.,.,
COc1cccc(Cn2c(=O)cnc3cnc(N(C)C)nc32)c1,.,0%,.,.,4%,.,.,.,.,
CN(C)c1nc(OCCNC(=O)COc2ccccc2Cl)nc(N(C)C)n1,-13%,-19%,-4,-18%,-6%,?,2%,?,-4,
SMILES,Marburg entry inh,FMDV antiviral,HCMV antiviral,Lassa entry inh,Giardia FBPA inh,HCV inhibitor,WI-38 cytotox,PNC inh conf,PC3M caspase,others
COc1cccc(CNc2cccc3cccnc23)c1O,17%,20%,27,-19%,?,-3%,-9%,7%,1,
C[C@]12Cc3cn4c(nc3C=C1CCC1C2CC[C@@]2(C)[C@H]1CC[C@@]2(O)C#N)nc1ccccc14 (some centres undefined),10µM*,.,.,5.2µM*,-3%,.,.,.,.,HeLa G2M arrest=?
O=C(N/N=C/c1c(O)ccc2ccccc12)c1cccc(C(F)(F)F)c1,2.6µM*,?,-105*,?,?,?,-18%,?,8,
Cc1cc(Nc2cccc(Cl)c2)nc2ccc(NC(=O)c3cccc(N(C)C)c3)cc12,.,-10%,-35,-14%[46.1 µM],.,.,.,.,.,
CCOc1ccccc1C1CC(=O)Nc2cc(C)c(C)cc21 (centres undefined),.,-18%,-19,.,1%,?,.,.,.,
Cc1ccc(OCC(=O)OCc2cc(=O)n3c(C)csc3n2)cc1,.,8%,-2,-2%[46.1 µM],.,.,.,.,.,
CCCN(CCC)CCNC(=O)c1cn(C)c(=O)c2c1c1ccccc1n2C,?,?,46,12%[46.1 µM],-7%,7%,.,.,.,
c1ccc(C2c3[nH]c4ccccc4c3CCN2Cc2cccn2-c2ccccn2)nc1 (centres undefined),.,-24%,10,.,-14%,?,.,.,.,
CC(C)(C)C1CCc2c(sc(NC(=O)c3cccc(Cl)c3)c2C(N)=O)C1 (centres undefined),3%[46.1 µM],-2%,-17,11%[46.1 µM],.,.,.,.,.,
COc1cc(/C=C/C(=O)OCC(=O)c2c(N)n(C)c(=O)n(C)c2=O)ccc1O,-10%[46.1 µM],-9%,-12,-4%[46.1 µM],-5%,-17%,.,.,.,

# From PubChem BioAssay
